# Assay results published in PubChem BioAssay AID1508600 (Functional Genomics Laboratory (NCATS/FGL), 2020).
# The whole screen tested about 53,000 sequences, of which about 3,700 (7%) were called active. Shown is part of a subset that was picked to be rich in actives. A number with no mark means an inactive call.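 How the source made its calls: active means gene knockdowns whose robust z-score for IL-1 alpha signal is at least 2 or at most -2, so actives lie on both sides; inactive means the rest.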
# Test: Components of the Cytosolic LPS Sensing Pathway: Gene Identification via Genome-wide siRNA Screen;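 further: robust z of the log signal after scaling to non-targeting control siRNA wells of the plate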
# Conditions: RAW264.7 macrophages, IL-1a HTRF, actives lie on both sides, screened at 100 nM (by protocol), cells primed 5 h with Pam3CSK4 first
# Method in brief: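 Read-out: IL-1a HTRF on supernatant, divided by plate negative-control median ×100, log-transformed and converted to robust z-score. Cells were RAW264.7 given 100 nM siRNA, Pam3CSK4-primed 5 hours, then LipidA-transfected 24 hour.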
row,Sequence,z-score
1,GCUCAGUCUCUUGGGUGGUTT against Cel,2.27 (active)
2,GCCUAUCGUCCAGAUUAUCTT against Senp1,0.919
3,GGGACACAGCUAAAAGCUUTT against Fam20b,0.146
4,CCUGAGGUGUUUUACAUAUTT against Med20,0.085
5,GGAGUGUGUAUGGAAAAUATT against Tll1,0.0134
6,GGCUCUGUGACCAAGAUUUTT against Rtca,-1.48
7,GGAAUAUUGUGGCCUUAUATT against Bnip3,0.489
8,GGUUCAGAAGUCUAUGUCUTT against Ufsp1,0.866
9,GGAUACAAUCAUCGCCAUCTT against Olfr101,1.3
10,GGACCUCCUCCCAAAGAUATT against Snrpb,-2.83 (active)
11,GGAAACUGUUGAAUCUUGUTT against Smad5,1.42
12,GGAAACAACCCAAAGAAUCTT against Slc12a8,-0.343
13,GGAAUAAUCCCAGAAUCAGTT against Stard6,0.0758
14,GCUGACUGCCAAGGAUUUUTT against Ogn,-0.135
15,CCUGUGCUCUGAGUUUGGCTT against Tmem270,0.00319
16,GCAUUUCGCCUCUUUCAUATT against Elac1,-0.405
17,GGUCGACAGUUAAAAUGAUTT against Bpifc,-0.431
18,GGGUGUGAGGGAUUUCAUCTT against Ndufa2,2.22 (active)
19,CCGUUGCCUGAUAAGUUCUTT against Klf3,0.576
20,GGAGAAUGAACAGACAGAGTT against Slc39a14,-2.06 (active)
21,GUAAGCAGCAACAGAGGCUTT against Cd70,-0.558
22,GCUUUGGACAAUAAGAAGUTT against Cdkl1,-0.838
23,GGAGUUGUGAAUUUCUCGUTT against Sri,-0.198

row,Sequence,z-score
1,GGAAUUAGUCUCCAAAUAUTT against Sh2d1b1,0.604
2,CCAAUGAUGGAGCUGAAGCTT against Ranbp1,-2.72 (active)
3,CCAGAAACCAAUCUUUCUUTT against Serpinb1a,-0.0285
4,GGAGAAGUAGAUGUAUAUGTT against Prkar1b,-1.4
5,GCGAUCAAAAAAGUUGCCUTT against Arhgap44,-0.387
6,GGAAUGUCAAUCUUGAGAGTT against Asprv1,-0.812
7,GCAAUUGAGAUCUAUACAGTT against Napa,-0.0109
8,GGGCAACUAUUGAUGAGGUTT against Acap3,-0.138
9,GCAAUUAGUAACUGAGAAUTT against Dpp10,0.0628
10,GGCUAUUACCAUGGCCACUTT against Smim5,-2.85 (active)
11,GGAGAUACCGGGAAUCCAATT against Rpl19,0.146
12,GCAGAGGAGUGAAUAGAUATT against Dtx3l,0.45
13,GGUCAUGGAUGUCACAGAGTT against Mink1,-2.17 (active)
14,GGAAAAUUCAUCCUUAGUATT against Wdr61,-0.086
15,GGCUGCACAAACAUGGUUCTT against Pard6a,-0.146
16,CCAGUAAGUUGCAUUCGAATT against Defb8,0.675
17,GGAUAUGGUUAAAGCCAAATT against Zg16,-0.172
18,GGGAUGCUGUAGAUGGAAUTT against Olfr978,0.0466
19,CCCUAAAAGACAAAGUGCUTT against Cmtm3,0.877
20,GCCAAUCUGAACUUGUGUUTT against Plet1,-0.931
21,GGAGAAAGCAGAGAUAAAATT against Cdk11b,-1.8
22,GGCUGAGAAUGCAAGAAUGTT against Krt32,-0.446
23,CGGGACCUUGUUGAUAACUTT against Tmem130,0.811

row,Sequence,z-score
1,GCCCUGCACCAGAAAAACATT against Stk40,-0.662
2,CCAGUCUUGCCCUUUAGUGTT against Foxi2,-1.88
3,CCUUAAACAGCUUUUCAGATT against Dync2h1,0.472
4,GGGAAGAAAAUCAAACUCATT against Fabp1,0.504
5,CCUCUCUAGGCCAUGUUCUTT against 1110008P14Rik,0.381
6,GGAUAAUUGGGAUGAUGACTT against Sem1,-2.24 (active)
7,GGAAGACUUCGUGUUGACATT against Proz,0.223
8,GGCCUUUAUUCAGAUGUCATT against Zscan12,-2.79 (active)
9,CGAGAAUUCCUUGCUCUAATT against Mgat4a,0.194
10,GGGAUUUUGUGAUGUCCGCTT against Mmp23,0.422
11,CGUCCAUAGAACAAUUGCATT against Rnase12,2.82 (active)
12,GCUCAAGGACUUACGCAACTT against Zfp668,-1.61
13,GGUUCUAGAUGCUAAUAAGTT against Ciao3,-0.381
14,GGCUUCUGAUCUUACCUGGTT against Smim12,0.683
15,GGAGUCUGCUCUCAUUCUUTT against Slc30a1,-0.214
16,GGGUGGACUGAAUGCUGAUTT against Qtrt1,0.665
17,GCACUGCCAGAGGUUCUGUTT against U90926,-0.107
18,CCUUUUACACUCUAGUAUGTT against Ptger4,-0.349
19,GGAUUUCCUGUUCUUUCUATT against Prmt5,0.168
20,GCAUAAUUCUAAAGACGGGTT against Zfp143,-0.1
21,GGAAAGGAGAGGUGUGUUCTT against Asb7,0.431
22,GGAUGUCAGGACAAAACCATT against Olfr1335,-2.51 (active)
23,GGUCAAAGUGUAACUUGUUTT against Rwdd4a,-0.0956
